Screening data: PubChem BioAssay, National Center for Advancing Translational Sciences (NCATS)
PTHR1 agonist – qHTS for PTHR1 Agonists: Primary Screen; HEK293 GP2 PTHR1 cells, GloSensor cAMP luminescence, 1 h; actives 0.075% (n = 410,000); AID 743266, 2014; Parathyroid hormone/parathyroid hormone-related peptide receptor (Homo sapiens), Q03431; Potency, µM (titrated, usually from 115 µM), usual class: activators; further: nearly all actives have a fitted effect of over 55% in size
Target sequence (Q03431 whole entry, looked up): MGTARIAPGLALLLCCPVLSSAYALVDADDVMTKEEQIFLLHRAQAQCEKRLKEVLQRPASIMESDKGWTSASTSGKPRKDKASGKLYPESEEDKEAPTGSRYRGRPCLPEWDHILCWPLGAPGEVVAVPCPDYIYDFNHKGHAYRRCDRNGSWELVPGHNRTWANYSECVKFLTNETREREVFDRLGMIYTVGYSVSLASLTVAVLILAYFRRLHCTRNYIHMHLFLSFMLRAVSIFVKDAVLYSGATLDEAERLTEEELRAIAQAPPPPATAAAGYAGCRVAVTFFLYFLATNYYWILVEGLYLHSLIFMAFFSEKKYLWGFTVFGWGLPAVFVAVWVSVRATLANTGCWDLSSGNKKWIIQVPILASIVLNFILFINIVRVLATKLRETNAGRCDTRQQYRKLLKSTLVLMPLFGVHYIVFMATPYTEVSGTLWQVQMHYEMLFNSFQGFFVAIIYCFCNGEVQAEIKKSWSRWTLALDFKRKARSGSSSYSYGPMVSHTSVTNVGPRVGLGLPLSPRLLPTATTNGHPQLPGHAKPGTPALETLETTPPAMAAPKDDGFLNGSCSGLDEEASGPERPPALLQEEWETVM
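HEK-293-derived GP2 cells expressing PTHR1 and a GloSensor cAMP reporter, 3,000/well, plated overnight, given luciferin plus IBMX (each 0.5 mM as added) for 1 h at 37 °C, then compound for 1 h at 37 °C. Luminescence was read after 15 min at room temperature.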
GLP1R ag – qHTS of GLP-1 Receptor Agonists | Potency, µM (top dose mostly 45.6 µM), hits mostly activators | HEK293 GLP-1R CRE-luciferase, luminescence, 4-6 h; cells express a hypersensitive GLP-1R form | actives 0.007% (n = 380,000) | Glucagon-like peptide 1 receptor (Homo sapiens), P43220
GLP-1R inv ag – qHTS of GLP-1 Receptor Inverse Agonists (Inhibition Mode); Glucagon-like peptide 1 receptor (Homo sapiens), P43220; HEK293 GLP-1R CRE-luciferase, luminescence, 24 h; GLP-1R form is constitutively active; Potency, µM (top dose mostly 38.3 µM), usual class: inhibitors; actives 1.6% (n = 410,000); AID 624417, 2012; further: nearly all actives have a fitted effect of over 55% in size
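Stable HEK293 clone (constitutively active GLP-1R + cAMP-response luciferase); 200 cells/uL plated, 12 h pre-culture, compound 24 hr, 37 deg C/5% CO2; detection reagent 12 min RT; luminescence.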
GLP1R cytotox – qHTS of GLP-1 Receptor Inverse Agonists: Cytotox Screen; HEK293 cAMP-luciferase reporter cells, luminescence, 24 h; Potency, µM (series often up to 38.3 µM), most hits filed as inhibitors; actives 0.13% (n = 410,000); AID 624418, 2012;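 further: loss of luciferase light is scored as toxicity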
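Cells in DMEM/10% Nu serum/1% pen-strep, 1536-well format. Pre-incubated 12 h, dosed with 23 nL compound, incubated a further 24 h. Luciferase detection, 12 min at room temp, luminescence.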
TSHR antag – Antagonists of the Thyroid Stimulating Hormone Receptor: HTS campaign | TSHR-expressing cells, TSH-stimulated cAMP HTRF, 2 h; hits give low values | activity change, negative = inhibition, % at 11.5 µM | Thyrotropin receptor (Homo sapiens), P16473 | AID 504810, 2011 | actives 0.2% (n = 330,000);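 active means activity change below a set negative limit, meaning inhibition stronger than a set level, cut at about -70% in these data; inconclusive means activity change between two set negative limits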
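Competitive HTRF cAMP read-out (cryptate anti-cAMP antibody, cAMP-d2; 30 min, room temperature) in freshly harvested TSHR cells. Compounds added before TSH at EC80 (4nM final), followed by 2 hours' incubation at 37 deg C.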
Hits are given with their value; – = inactive; ? = inconclusive; · = not tested or not shown. This is a sample that favours compounds with a hit; in the whole collection about 1.8% have one here. Unless noted, the call rests on the fitted dose curve; in most records, active means well fitted curve in the direction sought with a large enough effect; inconclusive means small, poorly fitted or top-dose-only effect, or another doubt; inactive means no such curve, though single readings can be large; an effect the other way counts as inactive or inconclusive.

SMILES | PTHR1 agonist | GLP1R ag | GLP-1R inv ag | GLP1R cytotox | TSHR antag
Cc1cccc(N(C)S(=O)(=O)c2ccc(-c3cc(C)no3)s2)c1 | – | – | 1µM | – | –
CCN(C(=O)NCc1noc2ccccc12)c1cc(C)ccc1C | – | · | – | – | ·
O=C1SC(SCc2ccccc2)=N/C1=C\c1ccco1 | 0.32µM | – | – | – | ·
O=C(c1ccccc1)N1CCCCC1 | – | – | – | – | ·
Cc1cc(OCc2cc(C(=O)N(C)Cc3ccccn3)no2)cc(C)c1Cl | – | – | 2µM | – | –
COc1ccc(NC(=O)CSc2ncc3c(n2)-c2ccccc2N(C)S3(=O)=O)cc1Cl | – | · | ? | – | ·
CC1(C)CCC2=C(O1)c1ccccc1C(=O)C2=O | · | · | · | · | –
CCOc1ccc(S(=O)(=O)N2CCCCC2)c2ccccc12 | – | – | 10µM | – | –
CCOc1ccc(CCNC(=O)c2nc(-c3cccc(F)c3)n3c2CCCCC3)cc1OCC | – | · | ? | – | ·
COc1cc(OC)cc(C(=O)Nc2cc(-c3nc4cccnc4s3)ccc2C)c1 | – | · | – | – | ·
Cc1oc2ncn(CC(C)C)c(=O)c2c1C(=O)NCCCN1CCCCC1C (centres undefined) | – | · | – | – | ·
Cc1cc2nc(-c3cccc(NC(=O)COc4ccc(C(C)C)cc4)c3)oc2cc1C | – | · | – | – | ·
Cc1ccccc1S(=O)(=O)N1[C@@H](c2ccc(Br)cc2)C(C(=O)O)=CC[C@H]1c1ccc(Cl)cc1 | – | – | ? | – | –
Cc1ccc(SCC(=O)NCc2ccccc2C)cc1 | – | – | ? | – | -122
CC1CCN(CCCNC(=O)CN2C(=O)CSc3ccc(S(=O)(=O)N4CCOCC4)cc32)CC1 | – | – | – | – | -89
COc1cccc(CNC(=O)CCCC(=O)NC(C)CCc2ccccc2)c1 (centres undefined) | – | – | – | – | -130
CCOc1ccc(NS(=O)(=O)c2cc(NC(=O)CCC(=O)c3cccs3)ccc2Cl)cc1 | – | – | 10µM | – | –
O=C(CC1C(=O)NCCN1C(=O)Nc1ccc(Cl)cc1)Nc1ccc(F)cc1 (centres undefined) | – | – | 11.2µM | – | –
COCCCNCCCCSc1ccc(Cl)cc1 | – | – | 11µM | – | –
CCCNC(=O)c1cccc(Cn2nc(C)c(Br)c2C)c1 | – | – | ? | – | –
Cc1cc(C(=O)N2CCc3c([nH]c4ccccc34)C2c2c(F)cccc2Cl)no1 (centres undefined) | – | – | 10µM | – | –
CC[C@H](C)[C@H]1O[C@]2(CC[C@@H]1C)C[C@@H]1C[C@@H](C/C=C(\C)[C@H](O[C@@H]3C[C@H](OC)[C@H](O[C@@H]4C[C@H](OC)[C@@H](O)[C@H](C)O4)[C@H](C)O3)[C@@H](C)/C=C/C=C3\CO[C@@H]4[C@H](O)C(C)=C[C@@H](C(=O)O1)[C@]34O)O2 | · | – | · | · | ·
Cc1ccc(NC(=O)Cn2nnnc2-c2ccccc2N)cc1 | – | · | – | – | ·
Cc1ccc(C2=NN(C(=O)CCC(=O)O)C(c3cccc([N+](=O)[O-])c3)C2)cc1 (centres undefined) | ? | – | – | – | –
CNC(=O)N(O)C1N(NC(=O)Nc2ccccc2)C(=S)SC1(C)C (centres undefined) | – | – | – | – | ·
SMILES | PTHR1 agonist | GLP1R ag | GLP-1R inv ag | GLP1R cytotox | TSHR antag
Cc1ccc(-c2nc(CS(=O)(=O)CC(=O)NCCCN(Cc3ccccc3)C(C)C)c(C)o2)cc1 | – | – | 4.5µM | ? | –
Cc1cc(N2CCC(C(=O)Nc3ccc(F)cc3)CC2)nc(-c2ccccc2)n1 | – | – | 10µM | – | –
Cc1cc(C)c2c(CC(=O)Nc3ccc(S(=O)(=O)Nc4ncccn4)cc3)coc2c1 | – | · | – | – | ·
O=C(NCc1ccccc1)c1cccc(NC(=O)c2ccccc2)c1 | – | – | 8.9µM | – | ·
COCCNC(=O)C1CCN(S(=O)(=O)c2ccc3c(c2)CCCN3C(C)=O)CC1 | – | · | – | – | ·
CCc1ccc(NC(=O)Cc2cn(C)c3ccccc23)cc1 | ? | – | 10µM | – | –
Cc1cccc(CN2CCC(C(=O)Nc3cccc(-c4cscn4)c3)CC2)n1 | – | – | – | – | –
